Data taken from PubChem BioAssay.
Calls of active or inactive are those of the source.

Columns and labels:
[1] = optical density shifts of acrAB sulA E. coli – strain DRC41, OD650, 48 h, E. coli filamentation inducer project, primary screen (AID 1152); conditions: higher = more signal, called active from +8 up or from −8 down;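 further: E. coli MC1000 strain DRC41 lacking acrAB efflux pump and sulA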
[2] = probe aLefty1 binding on compound microarray – biochemical, small-molecule microarray, 635/667 nm fluorescence, primary screen (AID 1153); conditions: higher = more signal;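 further: score merges spot fluorescence with signal-to-noise ratio from the scanned slide images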
[3] = plasmodial surface anion channel blockers, osmotic lysis – cell-based, P. falciparum Indochina, OD700, 1 h, primary screen (AID 1154); conditions: P. falciparum Indochina infected RBC osmotic lysis, higher = more signal, called active from +8 up or from −8 down
[4] = plasmodial surface anion channel blockers, osmotic lysis – cell-based, P. falciparum Indochina, OD700, 2 h, primary screen (AID 1155);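 further: lysis reports solute entry through the parasite surface anion channel PSAC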; conditions: P. falciparum Indochina infected erythrocytes, higher = more signal, called active from +8 up or from −8 down
[5] = changes in parasitized red cell lysis, either direction – P. falciparum Indochina, OD700, 3 h, PSAC antagonist project, primary screen (AID 1156); conditions: P. falciparum-infected erythrocytes, osmotic lysis, higher = more signal, called active from +8 up or from −8 down
[6] = plasmodial surface anion channel blockers, osmotic lysis – cell-based, P. falciparum Indochina, OD700, 18 h, primary screen (AID 1157); conditions: P. falciparum Indochina infected erythrocytes, osmotic lysis OD700, 18 h; higher = more signal, called active from +8 up or from −8 down
[7] = S6 kinase pathway phospho-S6 level changes – cell-based, A549, cytoblot, luminescence, serum-stimulated, primary screen (AID 1158); conditions: 5 h, higher = more signal;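 further: serum-stimulated A549 lung adenocarcinoma cells; signal is phosphorylated S6 detected by cytoblot immunostaining with HRP secondary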
[8] = biological target: NADPH oxidase 2 (Homo sapiens) (UniProt P04839); assay: compounds shifting NOX2 Amplex Red fluorescence – cell-based, HEK293-NOX2, PMA-stimulated, NOX inhibitor project, primary screen (AID 1159); conditions: 45 min, higher = more signal, called active from +8 up or from −8 down; further: test concentration not given here
[9] = biological target: NADPH oxidase 4 (Homo sapiens) (UniProt Q9NPH5); assay: compounds shifting NOX4 Amplex Red fluorescence – cell-based, HEK293-NOX4, tetracycline-induced, NOX inhibitor project, primary screen (AID 1160); conditions: HEK293-NOX4, Amplex Red H2O2 fluorescence, 45 min; higher = more signal, called active from +8 up or from −8 down
[10] = biological target: NADPH oxidase 5 (Homo sapiens) (UniProt Q96PH1); assay: compounds shifting NOX5 Amplex Red fluorescence – cell-based, HEK293-NOX5, NOX inhibitor project, primary screen (AID 1161); conditions: HEK293-NOX5, ionomycin, 45 min, higher = more signal
[11] = compound effects on lung adenocarcinoma cell viability – A549, calcein-AM fluorescence, 48 h, basal, profiling panel (AID 1162); conditions: higher = more signal; further: test concentration not given here
[12] = compound effects on differentiated 3T3-L1 adipocyte viability – cell-based, 3T3-L1 adipocytes, calcein-AM fluorescence, 48 h, basal, profiling panel (AID 1163); conditions: 3T3-L1 adipocytes viability, higher = more signal; further: test concentration not given here
[13] = compound effects on hepatocellular carcinoma cell viability – HepG2, calcein-AM fluorescence, 48 h, basal, profiling panel (AID 1164); conditions: higher = more signal; further: test concentration not given here
[14] = compound effects on multiple myeloma cell viability – MM1S, calcein-AM fluorescence, 48 h, basal, profiling panel (AID 1165); conditions: higher = more signal; further: test concentration not given here
[15] = calcein-AM signal in unstimulated myeloma cells – cell-based, calcein-AM fluorescence, 48 h, PK04 Diversity Set, profiling panel (AID 1166); conditions: RPMI8226 myeloma viability, higher = more signal;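 further: cells grown under basal conditions without added stimulus; test concentration not given here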
[16] = JC-1 mitochondrial signal, unstimulated HepG2 cells – cell-based, JC-1 fluorescence, 24 h, 100 nL compound, profiling panel (AID 1167); conditions: HepG2 mitochondrial potential, higher = more signal; further: test concentration not given here
[17] = JC-1 mitochondrial signal, unstimulated adipocytes – cell-based, JC-1 fluorescence, 3T3-L1 adipocytes, 24 h, 100 nL compound, profiling panel (AID 1168); conditions: JC-1 mitochondrial fluorescence, higher = more signal, called active from +8 up or from −8 down; further: test concentration not given here
[18] = JC-1 mitochondrial signal, unstimulated myeloma cells – cell-based, JC-1 fluorescence, RPMI8226, 24 h, 100 nL compound, profiling panel (AID 1169); conditions: JC-1 mitochondrial potential fluorescence, higher = more signal; further: test concentration not given here
[19] = JC-1 mitochondrial signal, unstimulated MM1S myeloma – cell-based, JC-1 fluorescence, 24 h, 100 nL compound, profiling panel (AID 1170); conditions: MM1S mitochondrial potential, higher = more signal; further: test concentration not given here
[20] = resazurin metabolic signal in A549 cells – cell-based, resazurin fluorescence, 24 h, PK04 Diversity Set, profiling panel (AID 1171); conditions: A549 viability, higher = more signal, called active from +8 up or from −8 down; further: test concentration not given here

NADPH oxidase 2 (Homo sapiens), sequence (P04839 whole entry, looked up): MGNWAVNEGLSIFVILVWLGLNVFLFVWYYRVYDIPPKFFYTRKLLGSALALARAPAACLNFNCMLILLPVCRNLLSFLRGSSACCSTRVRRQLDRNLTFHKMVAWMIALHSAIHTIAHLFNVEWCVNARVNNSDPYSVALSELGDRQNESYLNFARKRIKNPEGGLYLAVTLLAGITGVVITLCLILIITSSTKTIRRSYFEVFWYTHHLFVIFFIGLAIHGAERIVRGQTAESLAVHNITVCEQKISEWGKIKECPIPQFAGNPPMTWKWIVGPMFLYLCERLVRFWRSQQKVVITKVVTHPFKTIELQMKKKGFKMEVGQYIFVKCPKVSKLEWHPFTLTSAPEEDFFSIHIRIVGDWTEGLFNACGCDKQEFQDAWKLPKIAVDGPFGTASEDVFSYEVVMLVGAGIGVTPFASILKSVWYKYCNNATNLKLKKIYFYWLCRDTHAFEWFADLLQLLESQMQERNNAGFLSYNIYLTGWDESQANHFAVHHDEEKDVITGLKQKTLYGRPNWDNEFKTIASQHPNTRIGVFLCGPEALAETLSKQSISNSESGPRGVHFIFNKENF
NADPH oxidase 5 (Homo sapiens), sequence (Q96PH1 whole entry, looked up): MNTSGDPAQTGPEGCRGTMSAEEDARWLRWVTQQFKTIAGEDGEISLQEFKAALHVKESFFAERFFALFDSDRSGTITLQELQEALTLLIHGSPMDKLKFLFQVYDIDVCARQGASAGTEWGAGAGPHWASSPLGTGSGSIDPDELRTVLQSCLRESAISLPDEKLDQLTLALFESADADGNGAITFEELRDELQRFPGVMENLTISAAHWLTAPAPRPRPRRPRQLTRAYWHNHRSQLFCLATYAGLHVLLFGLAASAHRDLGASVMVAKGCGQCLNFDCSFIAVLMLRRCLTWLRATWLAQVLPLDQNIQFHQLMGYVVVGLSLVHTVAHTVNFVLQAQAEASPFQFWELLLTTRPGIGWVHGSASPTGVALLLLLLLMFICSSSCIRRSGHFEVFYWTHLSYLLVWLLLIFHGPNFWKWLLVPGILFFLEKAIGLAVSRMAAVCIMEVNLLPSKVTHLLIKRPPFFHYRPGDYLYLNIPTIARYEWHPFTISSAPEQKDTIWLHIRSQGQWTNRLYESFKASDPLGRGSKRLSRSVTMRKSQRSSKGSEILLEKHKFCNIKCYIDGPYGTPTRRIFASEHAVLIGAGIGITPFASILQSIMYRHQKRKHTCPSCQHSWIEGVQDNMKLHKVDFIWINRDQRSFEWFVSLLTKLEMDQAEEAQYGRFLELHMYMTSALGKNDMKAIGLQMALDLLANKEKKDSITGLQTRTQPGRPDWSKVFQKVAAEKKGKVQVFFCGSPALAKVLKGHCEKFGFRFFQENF
NADPH oxidase 4 (Homo sapiens), sequence (Q9NPH5 whole entry, looked up): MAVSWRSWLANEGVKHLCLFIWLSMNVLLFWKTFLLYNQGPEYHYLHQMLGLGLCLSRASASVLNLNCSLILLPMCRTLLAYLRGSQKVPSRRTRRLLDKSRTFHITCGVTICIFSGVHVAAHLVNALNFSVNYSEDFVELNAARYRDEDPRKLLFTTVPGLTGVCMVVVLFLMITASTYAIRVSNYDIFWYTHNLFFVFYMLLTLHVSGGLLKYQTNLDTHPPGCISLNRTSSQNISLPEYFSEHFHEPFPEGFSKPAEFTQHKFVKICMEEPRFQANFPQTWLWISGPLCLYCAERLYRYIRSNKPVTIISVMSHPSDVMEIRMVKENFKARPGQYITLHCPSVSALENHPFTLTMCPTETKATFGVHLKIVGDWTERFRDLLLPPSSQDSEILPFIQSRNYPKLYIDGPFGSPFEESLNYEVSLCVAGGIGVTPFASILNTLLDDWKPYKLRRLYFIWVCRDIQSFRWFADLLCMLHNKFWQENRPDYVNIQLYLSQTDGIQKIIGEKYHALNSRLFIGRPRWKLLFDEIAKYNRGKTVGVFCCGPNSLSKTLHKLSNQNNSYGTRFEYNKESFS

Structure (SMILES)	z-score [1]	composite z-score [2]	z-score [3]	z-score [4]	z-score [5]	z-score [6]	z-score [7]	z-score [8]	z-score [9]	z-score [10]	z-score [11]	z-score [12]	z-score [13]	z-score [14]	z-score [15]	z-score [16]	z-score [17]	z-score [18]	z-score [19]	z-score [20]
CC1CC/C=C\[C@H]2OC34C=CCN(c5ccc6ccccc6c5)C(=O)[C@H]3N(CCCCCO)C(=O)[C@@H]4C2C(=O)O1 (stereo not given in full)	-0.557 (inactive)	-0.427	0.157 (inactive)	0.222 (inactive)	-0.0324 (inactive)	0.0382 (inactive)	0.455	0.718 (inactive)	-0.265 (inactive)	1.7	0.111	0.956	0.778	1.68	-0.823	-0.684	-0.381 (inactive)	1.1	0.401	-0.292 (inactive)
C[N+](C)(C)CCCC[C@@H]1NC(=O)[C@@H]2C[C@H](C(=O)NCCCCCCNC(=O)CS)[C@H](c3cccc(OCCO)c3)N2C1=O	-0.0169 (inactive)	-0.012	5.87 (inactive)	1.39 (inactive)	-0.293 (inactive)	0.644 (inactive)	0.133	1.85 (inactive)	1.12 (inactive)	1.45	-0.14	-0.0406	1.5	0.954	0.186	1.53	0.215 (inactive)	0.476	-0.677	-0.333 (inactive)
COC(=O)[C@@]1(Cc2ccccc2)[C@H]2c3cc(C(=O)N(C)C)n(Cc4ccccc4)c3C[C@H]2CN1C(=O)c1ccccc1	-1.39 (inactive)	0.177	1.54 (inactive)	0.488 (inactive)	0.775 (inactive)	0.667 (inactive)	-0.608	0.543 (inactive)	-0.0416 (inactive)	-0.0705	-1.19	-0.93	-0.775	-0.143	-0.747	1.14	-0.655 (inactive)	0.599	-1.06	-0.407 (inactive)
CN1C(=O)C2C=CC(C(O)c3ccc(Br)cc3)N(Nc3ccccc3)C2C1=O (stereo not given)	-0.506 (inactive)	0.106	0.884 (inactive)	0.708 (inactive)	0.302 (inactive)	0.826 (inactive)	-0.595	-0.592 (inactive)	-4.5 (inactive)	-2.23	0.622	-0.384	1.17	-0.0257	-0.119	-3.16	-1 (inactive)	0.0774	-0.425	-0.443 (inactive)
C=CCOC(=O)[C@@H]1[C@H]2C(=O)O[C@H](c3ccccc3)[C@H](c3ccccc3)N2[C@H](c2ccc(OCCOC(=O)[C@H]3C[C@H]4C(=O)N[C@@H](CC(C)C)C(=O)N4[C@H]3c3cccc(OCCO)c3)cc2)[C@@]12C(=O)Nc1ccc(I)cc12	-0.0888 (inactive)	0.185	2.85 (inactive)	-0.154 (inactive)	0.789 (inactive)	-1.24 (inactive)	0.456	1.07 (inactive)	1.02 (inactive)	0.73	0.704	1.54	-0.533	-0.727	-1.34	-1.91	1.59 (inactive)	-0.946	-1.2	-0.304 (inactive)
